Test results as given in PubChem BioAssay (NCATS).
Records with an inconclusive call do not appear. Calls of active or inactive are those of the source. The call rests on the fitted dose curve; in most records, active means well fitted inhibition curve with a large enough effect; inconclusive means small, poorly fitted or top-dose-only effect; inactive means flat fitted curve, though single readings scatter. Peptide text beside a SMILES is read from it.

These compounds were tested on CP315 (assay: qHTS profiling for inhibitors of Plasmodium falciparum proliferation (AID 504749; further: nearly all actives have a fitted effect of over 60% in size;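 on activity, negative = inhibition: 0% = DMSO vehicle and full inhibition = artemisinin control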)). Conditions: P. falciparum in erythrocytes, SYBR Green DNA, 72 h; series mostly up to 12.8 µM; activity, negative = inhibition: at the top concentration.
Procedure, shortened: (§1)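 Quantitative HTS: compounds pinned into medium, infected erythrocytes added (0.3% parasitemia, 2.5% hematocrit), 72 h culture at 37 C under 5% CO2. Saponin/Triton lysis with SYBR Green I, overnight RT, then fluorescence read.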
Potency means the concentration at half of the fitted maximal effect.

activity, negative = inhibition, inactive:
C[C@]12C=CC(=O)C=C1CCC1C2C(O)C[C@]2(C)C1CC[C@]2(O)C(=O)CO (some centres undefined) -9.63% [at 28.7 µM], CC1(C)S[C@H]2C(NC(=O)[C@@H](N)c3ccc(O)cc3)C(=O)N2[C@@H]1C(=O)O (some centres undefined) -5.59% [at 28.7 µM], CC(C)=CCC[C@](C)(O)C1CC=C(C)CC1 (some centres undefined) -1.19% [at 28.7 µM], C[C@]1(c2ccccc2)OC(C(=O)O)=CC1=O 3.62% [at 28.7 µM], CC(=O)N[C@H](CC(C)C)C(=O)O -1.3% [at 28.7 µM], COc1ccc2cc(C(C)CO)ccc2c1 (centres undefined) -2.22% [at 28.7 µM], CC1CCC(C(C)C)C(=O)C1 (centres undefined) -10.2% [at 28.7 µM], CNC1CC(N)[C@H](O)[C@@H](O[C@@H]2OC(CO)C3OC4(OC(C(N)CO)C(O)C(O)C4O)O[C@@H]3[C@H]2O)C1O (some centres undefined) 1.03% [at 28.7 µM], CCCC(=O)O[C@]1(C(=O)CO)CCC2[C@@H]3CCC4=CC(=O)CC[C@]4(C)C3C(O)C[C@]21C (some centres undefined) 0.608% [at 28.7 µM], CC(=O)[C@]1(O)CCC2C3C=C(Cl)C4=CC(=O)C5CC5[C@@]4(C)C3CC[C@]21C (some centres undefined) -1.44% [at 28.7 µM], CC(=O)N[C@@H]1C(O)OC(CO)C(O)C1O (some centres undefined) -4.5% [at 28.7 µM], C/C1=C2N=C(/C=C3N=C(/C(C)=C4\[N-]C(C)(C5N=C1C(C)(CCC(=O)NCC(C)OP(=O)([O-])O[C@H]1C(O)C(n6cnc7cc(C)c(C)cc76)O[C@@H]1CO)C5CC(N)=O)C(C)(CC(N)=O)C4CCC(N)=O)C(C)(CC(N)=O)C\3CCC(N)=O)C(C)(C)C/2CCC(N)=O.[CH2-]C1OC(n2cnc3c(N)ncnc32)C(O)C1O.[Co] (some centres undefined) -3.29% [at 28.7 µM], O=C1OC(CO)C(O)C(O)C1O (centres undefined) -1.81% [at 28.7 µM], CNC1C(OC2C(O[C@@H]3C(O)C(O)[C@@H](N=C(N)N)C(O)C3N=C(N)N)OC(C)[C@@]2(O)CO)OC(CO)C(O)C1O (some centres undefined) 0.314% [at 28.7 µM], Nc1nc2ncc(CNc3ccc(C(=O)NC(CCC(=O)O)C(=O)O)cc3)nc2c(=O)[nH]1 (centres undefined) 3.6% [at 28.7 µM]

Potency, active:
COC1C=CO[C@@]2(C)Oc3c(C)c(O)c4c(O)c(c(C=NN5CCN(C)CC5)c(O)c4c3C2=O)NC(=O)/C(C)=C\C=CC(C)C(O)[C@@H](C)C(O)C(C)[C@H](OC(C)=O)C1C (some centres undefined) 4.78 µM, COc1cc(C2c3cc4c(cc3C(O[C@@H]3OC5COC(c6cccs6)OC5C(O)C3O)C3COC(=O)C23)OCO4)cc(OC)c1O (some centres undefined) 3.79 µM

The compounds below were run on CP325 in the same assay as above. Conditions: P. falciparum in erythrocytes, SYBR Green DNA, 72 h; series mostly up to 12.8 µM; activity, negative = inhibition: at the top concentration.
Procedure, shortened: as §1

activity, negative = inhibition, inactive:
CN(C)CCCOC1C(C(O)CO)OC2OC(C)(C)O[C@@H]21 (some centres undefined) -1.76% [at 28.7 µM], CCC(C)C(=O)OC1CCC=C2C=CC(C)C(CCC3CC(O)CC(=O)O3)[C@@H]21 (some centres undefined) 1.05% [at 28.7 µM], CC(=O)OC1CCC2C3CCc4cc(O)ccc4C3CCC12C (centres undefined) -1.93% [at 28.7 µM], CC[C@@]12CCCN3CCc4c(n(c5ccccc45)[C@](O)(C(=O)OC)C1)C32 (some centres undefined) -5.58% [at 28.7 µM], CN1CC(=O)N=C1N -2.74% [at 28.7 µM], OCC1OC([S-])[C@H](O)C(O)C1O.[Au+] (some centres undefined) 2.31% [at 28.7 µM], CC(C)C1CCC(C(=O)NC(Cc2ccccc2)C(=O)O)CC1 (centres undefined) -0.302% [at 28.7 µM], CCC(CCC(C)C1CCC2C3CC=C4CC(O)CC[C@@]4(C)C3CC[C@@]12C)C(C)C (some centres undefined) 2.78% [at 28.7 µM], C[C@]12CCC(=O)C=C1CCC1C2C(=O)C[C@]2(C)C1CC[C@]2(O)C(=O)CO (some centres undefined) 7.2% [at 28.7 µM], OCC1O[C@H](OC2C(CO)O[C@@](O)(CO)C2O)C(O)C(O)C1O (some centres undefined) 6.4% [at 28.7 µM], CC1(C)OC2CO[C@]3(COS(N)(=O)=O)OC(C)(C)OC3C2O1 (some centres undefined) 2.09% [at 28.7 µM], CC1(C)OC2CC(=O)OC[C@@]23C1CC(=O)[C@]1(C)C3CC[C@@]2(C)C(c3ccoc3)OC(=O)C3O[C@@]321 (some centres undefined) -1.52% [at 28.7 µM], CCOC(=O)C1=CC(OC(CC)CC)C(NC(C)=O)C(N)C1 (centres undefined) -3.18% [at 28.7 µM], COC(=O)C(Cc1ccccc1)NC(=O)C(N)CC(=O)O (stereo not drawn) (H-Asp-Phe-OMe; configuration not given here) 7.8% [at 28.7 µM], C[C@]12C=CC(=O)C=C1CCC1C2C(O)C[C@]2(C)C1CC[C@]2(O)C(=O)CO (some centres undefined) -7.35% [at 28.7 µM], CC1(C)S[C@H]2C(NC(=O)[C@@H](N)c3ccc(O)cc3)C(=O)N2[C@@H]1C(=O)O (some centres undefined) 4% [at 28.7 µM], CC(C)=CCC[C@](C)(O)C1CC=C(C)CC1 (some centres undefined) -0.102% [at 28.7 µM], C[C@]1(c2ccccc2)OC(C(=O)O)=CC1=O 0.865% [at 28.7 µM], CC(=O)N[C@H](CC(C)C)C(=O)O 8.86% [at 28.7 µM], COc1ccc2cc(C(C)CO)ccc2c1 (centres undefined) 0.0047% [at 28.7 µM], CC1CCC(C(C)C)C(=O)C1 (centres undefined) 11.6% [at 28.7 µM], CNC1CC(N)[C@H](O)[C@@H](O[C@@H]2OC(CO)C3OC4(OC(C(N)CO)C(O)C(O)C4O)O[C@@H]3[C@H]2O)C1O (some centres undefined) -3.39% [at 28.7 µM], CCCC(=O)O[C@]1(C(=O)CO)CCC2[C@@H]3CCC4=CC(=O)CC[C@]4(C)C3C(O)C[C@]21C (some centres undefined) -1.09% [at 28.7 µM], CC(=O)[C@]1(O)CCC2C3C=C(Cl)C4=CC(=O)C5CC5[C@@]4(C)C3CC[C@]21C (some centres undefined) -10.5% [at 28.7 µM], CC(=O)N[C@@H]1C(O)OC(CO)C(O)C1O (some centres undefined) -12.3% [at 28.7 µM], C/C1=C2N=C(/C=C3N=C(/C(C)=C4\[N-]C(C)(C5N=C1C(C)(CCC(=O)NCC(C)OP(=O)([O-])O[C@H]1C(O)C(n6cnc7cc(C)c(C)cc76)O[C@@H]1CO)C5CC(N)=O)C(C)(CC(N)=O)C4CCC(N)=O)C(C)(CC(N)=O)C\3CCC(N)=O)C(C)(C)C/2CCC(N)=O.[CH2-]C1OC(n2cnc3c(N)ncnc32)C(O)C1O.[Co] (some centres undefined) 0.133% [at 28.7 µM], O=C1OC(CO)C(O)C(O)C1O (centres undefined) -1.09% [at 28.7 µM], CNC1C(OC2C(O[C@@H]3C(O)C(O)[C@@H](N=C(N)N)C(O)C3N=C(N)N)OC(C)[C@@]2(O)CO)OC(CO)C(O)C1O (some centres undefined) 0.269% [at 28.7 µM], Nc1nc2ncc(CNc3ccc(C(=O)NC(CCC(=O)O)C(=O)O)cc3)nc2c(=O)[nH]1 (centres undefined) 0.74% [at 28.7 µM]

Potency, active:
NC(C(=O)O)[C@@H]1CC(Cl)=NO1 (some centres undefined) 2.69 µM, COC1C=CO[C@@]2(C)Oc3c(C)c(O)c4c(O)c(c(C=NN5CCN(C)CC5)c(O)c4c3C2=O)NC(=O)/C(C)=C\C=CC(C)C(O)[C@@H](C)C(O)C(C)[C@H](OC(C)=O)C1C (some centres undefined) 4.78 µM, COc1cc(C2c3cc4c(cc3C(O[C@@H]3OC5COC(c6cccs6)OC5C(O)C3O)C3COC(=O)C23)OCO4)cc(OC)c1O (some centres undefined) 4.78 µM
